Records with an inconclusive call do not appear. Where a structure was tested more than once in an assay, its records may differ in their call. Active and inactive are the calls of the source. The calls were made as follows, unless noted: active = hit-call score of the fitted dose curve at least 0.9, where 1 is the maximum; inactive = score below 0.9.
Experiments:
[1] = biological target: Paired box protein Pax-6 (Homo sapiens) (UniProt P26367); assay: ATG_Pax6_CIS: Attagene CIS-FACTORIAL HepG2 Assay for human Paired Box 6 (PAX6) (AID 2282956); conditions: HepG2 CIS-FACTORIAL PAX6 reporter transcription, RNA readout; actives raise or lower the signal
Sequence of Paired box protein Pax-6 (Homo sapiens) (P26367 whole entry, looked up): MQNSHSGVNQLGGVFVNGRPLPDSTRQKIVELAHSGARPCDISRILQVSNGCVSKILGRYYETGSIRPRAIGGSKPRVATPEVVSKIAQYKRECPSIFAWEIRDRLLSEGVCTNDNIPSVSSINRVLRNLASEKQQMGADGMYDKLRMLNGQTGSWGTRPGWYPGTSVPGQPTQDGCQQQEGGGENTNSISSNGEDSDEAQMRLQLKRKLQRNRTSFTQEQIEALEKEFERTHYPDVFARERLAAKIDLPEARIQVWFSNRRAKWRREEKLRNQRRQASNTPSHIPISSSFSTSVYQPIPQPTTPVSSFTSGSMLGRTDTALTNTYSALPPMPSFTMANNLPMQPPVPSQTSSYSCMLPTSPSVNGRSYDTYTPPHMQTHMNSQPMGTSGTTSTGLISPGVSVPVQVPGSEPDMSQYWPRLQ
Summary of the method: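 Transient MRTU transfection of HepG2 → compound exposure 24 h → TriZol RNA, oligo(dT) RT → PCR, 6-FAM primer extension, HpaI cut → capillary electrophoresis; activity fitted both directions against DMSO.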

[2] = ATG_PXRE_CIS: Attagene CIS-FACTORIAL HepG2 Assay for human Pregnane X Receptor Element (PXRE) (AID 2282957); conditions: HepG2 Attagene CIS-FACTORIAL PXRE reporter, mRNA; actives raise or lower the signal
Summary of the method: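 Cis-element reporter mRNA in human hepatoma HepG2 cells is measured 24 h post-dosing by RT-PCR, primer-extension labeling and capillary electrophoresis; gain or loss of signal is fitted relative to DMSO.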

[3] = ATG_PPRE_CIS: Attagene CIS-FACTORIAL HepG2 Assay for human Peroxisome Proliferator-activated Response Element (PPRE) (AID 2282958); conditions: HepG2 PPRE cis-element reporter, Attagene transcription factor profiling; actives raise or lower the signal
Summary of the method: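 Endogenous PPRE-driven transcription is measured in HepG2 cells carrying transfected multi-reporter constructs. Reporter transcripts are quantified by RT-PCR, HpaI digestion and capillary electrophoresis 24 h after dosing. DMSO baseline, bidirectional fit.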

[4] = ATG_RORE_CIS: Attagene CIS-FACTORIAL HepG2 Assay for human RAR-related Orphan Receptor Element (RORE) (AID 2282959); conditions: HepG2 Attagene cis-factorial RORE reporter, mRNA; actives raise or lower the signal
Summary of the method: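 RORE reporter transcripts reflecting endogenous factor activity were read after 24 h compound exposure of transfected HepG2 cells, using reverse transcription, PCR, fluorescent labelling and capillary electrophoresis sizing. Gain or loss fitted against DMSO.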

[5] = ATG_Sox_CIS: Attagene CIS-FACTORIAL HepG2 Assay for human SRY-box transcription factor (SOX) (AID 2282960); conditions: HepG2 Attagene cis-factorial SOX reporter, mRNA; actives raise or lower the signal
Summary of the method: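 Reporter transcripts, measured by RT-PCR and capillary electrophoresis of labelled fragments, report endogenous SOX transcription factor activity. Transiently transfected human HepG2 cells receive chemical for 24 h; changes in either direction are fitted relative to DMSO.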

[6] = biological target: Transcription factor Sp1 (Homo sapiens) (UniProt P08047); assay: ATG_Sp1_CIS: Attagene CIS-FACTORIAL HepG2 Assay for human Specificity Protein 1 (Sp1) (AID 2282961); conditions: HepG2 Sp1 cis-reporter transcription, actives raise or lower the signal
Sequence of Transcription factor Sp1 (Homo sapiens) (P08047 whole entry, looked up): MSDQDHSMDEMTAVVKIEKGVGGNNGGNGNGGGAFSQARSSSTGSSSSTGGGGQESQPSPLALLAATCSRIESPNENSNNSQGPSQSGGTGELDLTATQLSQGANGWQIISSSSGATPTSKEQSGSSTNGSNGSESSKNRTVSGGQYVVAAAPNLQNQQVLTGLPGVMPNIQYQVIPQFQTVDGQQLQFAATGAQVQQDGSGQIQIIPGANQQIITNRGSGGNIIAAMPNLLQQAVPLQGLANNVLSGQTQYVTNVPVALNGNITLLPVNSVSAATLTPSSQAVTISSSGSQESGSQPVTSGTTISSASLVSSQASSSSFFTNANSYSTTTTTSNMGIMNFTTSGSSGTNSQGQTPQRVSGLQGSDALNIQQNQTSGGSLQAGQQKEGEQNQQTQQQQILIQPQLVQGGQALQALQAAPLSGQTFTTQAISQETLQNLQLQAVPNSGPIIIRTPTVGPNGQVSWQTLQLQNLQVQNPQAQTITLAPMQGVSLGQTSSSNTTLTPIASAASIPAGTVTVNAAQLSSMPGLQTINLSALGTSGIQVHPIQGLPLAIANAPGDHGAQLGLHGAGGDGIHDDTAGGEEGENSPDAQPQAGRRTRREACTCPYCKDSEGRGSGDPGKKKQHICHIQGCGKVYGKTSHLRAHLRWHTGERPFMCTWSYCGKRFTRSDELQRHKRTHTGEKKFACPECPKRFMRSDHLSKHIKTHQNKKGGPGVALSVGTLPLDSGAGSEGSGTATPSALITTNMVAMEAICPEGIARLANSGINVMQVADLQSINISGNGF
Summary of the method: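 Read-out is reporter transcript level, measured by RT-PCR and fluorescent capillary electrophoresis after 24 h chemical treatment. System: transiently transfected HepG2 cells reporting endogenous transcription factor activity; gain or loss fitted against DMSO baseline.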

[7] = ATG_SREBP_CIS: Attagene CIS-FACTORIAL HepG2 Assay for human Sterol Regulatory Element Binding (SREBP) (AID 2282962); conditions: HepG2 Attagene cis-factorial SREBP reporter, mRNA; actives raise or lower the signal
Summary of the method: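 Transfected HepG2 (cis-regulated reporter library, endogenous TFs) → compound 24 h → total RNA → oligo(dT) RT → reporter-specific PCR → FAM primer extension, HpaI cut → CE fluorescence. Fit bidirectional vs DMSO.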

[8] = biological target: Signal transducer and activator of transcription 3 (Homo sapiens) (UniProt P40763); assay: ATG_STAT3_CIS: Attagene CIS-FACTORIAL HepG2 Assay for human Signal Transducer and Activator of Transcription 3 (STAT3) (AID 2282963); conditions: HepG2, Attagene cis-factorial STAT3 reporter transcription; actives raise or lower the signal
Sequence of Signal transducer and activator of transcription 3 (Homo sapiens) (P40763 whole entry, looked up): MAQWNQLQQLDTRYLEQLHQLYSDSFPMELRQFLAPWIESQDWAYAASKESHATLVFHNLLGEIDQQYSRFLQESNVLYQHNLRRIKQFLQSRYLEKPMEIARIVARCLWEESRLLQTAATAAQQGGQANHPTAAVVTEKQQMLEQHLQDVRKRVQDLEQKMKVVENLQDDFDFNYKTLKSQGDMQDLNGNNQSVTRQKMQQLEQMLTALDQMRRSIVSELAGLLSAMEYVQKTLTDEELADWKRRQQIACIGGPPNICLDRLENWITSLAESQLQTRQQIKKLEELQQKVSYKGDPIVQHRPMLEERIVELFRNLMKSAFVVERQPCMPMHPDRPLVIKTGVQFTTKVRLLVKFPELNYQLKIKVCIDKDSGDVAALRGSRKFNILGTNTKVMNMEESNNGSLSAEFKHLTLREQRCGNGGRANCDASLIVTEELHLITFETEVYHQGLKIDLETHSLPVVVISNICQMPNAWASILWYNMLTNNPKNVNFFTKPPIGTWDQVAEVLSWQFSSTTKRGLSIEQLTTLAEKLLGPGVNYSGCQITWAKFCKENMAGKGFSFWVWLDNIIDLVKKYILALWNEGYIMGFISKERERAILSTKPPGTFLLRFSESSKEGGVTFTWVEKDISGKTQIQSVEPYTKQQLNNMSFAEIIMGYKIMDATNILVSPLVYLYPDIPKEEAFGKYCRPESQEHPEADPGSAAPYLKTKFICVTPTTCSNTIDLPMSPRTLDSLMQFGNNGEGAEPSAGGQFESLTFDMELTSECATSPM
Summary of the method: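 Transcript-level reporter assay. HepG2 transient MRTU transfection, 24 h exposure, fluorescence detection after RT-PCR and CE; DMSO baseline.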

[9] = ATG_TA_CIS: Attagene CIS-FACTORIAL HepG2 Assay for human TA Basal Promoter (AID 2282964); conditions: HepG2 Attagene CIS-factorial TA basal promoter reporter; actives raise or lower the signal
Summary of the method: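 HepG2 cells transiently transfected with multiple reporter units under cis promoter elements, reporting endogenous transcription factor activity; this endpoint tracks the TA basal promoter as background control. Reporter mRNA after 24 h dosing measured by RT-PCR/capillary electrophoresis; bidirectional fits versus DMSO.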

[10] = ATG_TCF_b_cat_CIS: Attagene CIS-FACTORIAL HepG2 Assay for human T-Cell-Factor with beta-catenin (TCF/b-cat) (AID 2282965); conditions: HepG2 TCF/beta-catenin cis-reporter transcription, actives raise or lower the signal
Summary of the method: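 HepG2 cells transiently transfected with multiple cis-promoter-regulated reporter transcription units, so endogenous transcription factor activity is measured. Reporter mRNA read 24 hours after dosing by RT-PCR, fluorescent labelling and capillary electrophoresis; bidirectional fitting against DMSO.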

[11] = ATG_TAL_CIS: Attagene CIS-FACTORIAL HepG2 Assay for human TAL Basal Promoter (AID 2282966); conditions: HepG2 Attagene cis-factorial TAL promoter reporter; actives raise or lower the signal;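 also: background control endpoint measuring basal TAL promoter reporter mRNA not a specific factor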
Summary of the method: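 In this cell-based multiplex, HepG2 liver cells bearing cis-promoter reporter constructs are dosed for 24 hours. Total RNA is reverse-transcribed and amplified, labelled fragments are sized by capillary electrophoresis, and signal changes are fitted bidirectionally versus DMSO.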

[12] = ATG_TGFb_CIS: Attagene CIS-FACTORIAL HepG2 Assay for human Transforming Growth Factor (TGF) (AID 2282967); conditions: HepG2 Attagene CIS TGFb reporter, mRNA transcription; actives raise or lower the signal
Summary of the method: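 HepG2 cells transiently transfected with cis-promoter-driven multiple reporter units measure endogenous TF activity; reporter mRNA quantified at 24 h by RT-PCR, FAM labeling, HpaI digestion and capillary electrophoresis. Bidirectional fit vs DMSO.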

[13] = ATG_VDRE_CIS: Attagene CIS-FACTORIAL HepG2 Assay for human Vitamin D Receptor Element (VDRE) (AID 2282968); conditions: HepG2 VDRE cis-reporter transcription, actives raise or lower the signal
Summary of the method: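 RT-PCR/CE readout of reporter mRNA; HepG2, transient transfection, 24 h dosing; DMSO baseline; bidirectional analysis.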

[14] = biological target: Nuclear receptor subfamily 1 group I member 3 (Homo sapiens) (UniProt Q14994); assay: ATG_CAR_TRANS: Attagene TRANS-FACTORIAL HepG2 Assay for human Constitutive Androstane Receptor (CAR) (AID 2282969; active = hit-call score of the fitted dose curve at least 0.9, where 1 is the maximum;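 also: activators raise reporter mRNA above DMSO so AC50 marks induction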); conditions: HepG2 Attagene TRANS-FACTORIAL CAR reporter
Sequence of Nuclear receptor subfamily 1 group I member 3 (Homo sapiens) (Q14994 whole entry, looked up, the tested form may be a part): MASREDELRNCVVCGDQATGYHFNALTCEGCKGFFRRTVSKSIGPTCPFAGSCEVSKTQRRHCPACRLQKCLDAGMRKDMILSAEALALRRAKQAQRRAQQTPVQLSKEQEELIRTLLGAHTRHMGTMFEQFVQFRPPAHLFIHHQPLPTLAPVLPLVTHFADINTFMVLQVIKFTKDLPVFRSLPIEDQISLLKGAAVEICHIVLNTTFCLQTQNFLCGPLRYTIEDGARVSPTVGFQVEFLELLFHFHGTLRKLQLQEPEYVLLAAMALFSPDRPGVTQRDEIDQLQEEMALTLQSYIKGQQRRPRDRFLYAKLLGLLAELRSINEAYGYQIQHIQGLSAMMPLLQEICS
Summary of the method: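 HepG2 cells transiently transfected with multiplexed GAL4-UAS reporter units expressing chimeric NR-Gal4 proteins; compound exposure 24 h. Reporter mRNA measured by RT-PCR, 6-FAM labelling, HpaI digestion and capillary electrophoresis; gain-of-signal fitted against DMSO baseline.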

[15] = biological target: Estrogen receptor (Homo sapiens) (UniProt P03372); assay: ATG_ERa_TRANS: Attagene TRANS-FACTORIAL HepG2 Assay for human Estrogen Receptor alpha (ERa) (AID 2282970; active = hit-call score of the fitted dose curve at least 0.9, where 1 is the maximum); conditions: HepG2 Attagene TRANS ERa GAL4 reporter, mRNA
Sequence of Estrogen receptor (Homo sapiens) (P03372 whole entry, looked up, the tested form may be a part): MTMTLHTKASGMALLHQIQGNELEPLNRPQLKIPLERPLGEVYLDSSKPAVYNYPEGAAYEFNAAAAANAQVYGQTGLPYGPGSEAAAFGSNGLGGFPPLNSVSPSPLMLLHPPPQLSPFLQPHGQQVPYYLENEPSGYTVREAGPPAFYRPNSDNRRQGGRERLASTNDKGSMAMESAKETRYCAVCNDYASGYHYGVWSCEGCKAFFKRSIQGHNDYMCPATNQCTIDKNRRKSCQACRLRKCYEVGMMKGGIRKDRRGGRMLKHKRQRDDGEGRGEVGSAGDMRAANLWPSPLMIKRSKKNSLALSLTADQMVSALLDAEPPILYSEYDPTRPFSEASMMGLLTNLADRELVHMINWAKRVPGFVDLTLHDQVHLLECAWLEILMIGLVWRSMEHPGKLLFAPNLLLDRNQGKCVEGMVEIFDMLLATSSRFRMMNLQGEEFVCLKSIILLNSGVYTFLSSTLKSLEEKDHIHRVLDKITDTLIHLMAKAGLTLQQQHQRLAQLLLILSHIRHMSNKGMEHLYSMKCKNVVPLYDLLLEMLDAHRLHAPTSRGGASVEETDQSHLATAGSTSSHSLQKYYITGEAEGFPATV
Summary of the method: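 After 24 h of compound treatment, RNA from HepG2 cells bearing transfected GAL4-UAS reporter constructs is converted to cDNA, amplified and fluorescently labelled. Capillary electrophoresis resolves the ERa-linked reporter; DMSO serves as negative control.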

[16] = biological target: X-box-binding protein 1 (Homo sapiens) (UniProt P17861); assay: ATG_Xbp1_CIS: Attagene CIS-FACTORIAL HepG2 Assay for human X-box Binding Protein 1 (XBP1) (AID 2282972); conditions: HepG2 XBP1 cis-element reporter, Attagene multiplex; actives raise or lower the signal
Sequence of X-box-binding protein 1 (Homo sapiens) (P17861 whole entry, looked up): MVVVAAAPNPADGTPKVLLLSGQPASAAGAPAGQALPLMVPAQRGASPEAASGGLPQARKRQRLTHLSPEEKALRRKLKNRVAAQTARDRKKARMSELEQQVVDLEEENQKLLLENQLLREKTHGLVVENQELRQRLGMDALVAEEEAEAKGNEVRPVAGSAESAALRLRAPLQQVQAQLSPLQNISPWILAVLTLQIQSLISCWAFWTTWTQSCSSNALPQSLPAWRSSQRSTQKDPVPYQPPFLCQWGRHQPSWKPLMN
Summary of the method: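 HepG2, transient MRTU transfection (cis-promoter driven), 24 h compound exposure. Total RNA → oligo(dT) RT → PCR → 6-FAM labeling → HpaI cut → CE. Bidirectional fit vs DMSO.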

[17] = ATG_M_19_TRANS: Attagene TRANS-FACTORIAL HepG2 Assay for M19 Transcription Factor (Internal Marker) (AID 2282974; active = hit-call score of the fitted dose curve at least 0.9, where 1 is the maximum); conditions: HepG2 Attagene TRANS-FACTORIAL M19 internal marker reporter
Summary of the method: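 Background-control readout: after 24 h chemical exposure of transfected HepG2 carrying GAL4-driven reporter units, RNA was reverse-transcribed, amplified, fluorescently labeled and sized by capillary electrophoresis; gain-of-signal fit against DMSO.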

[18] = ATG_GAL4_TRANS: Attagene TRANS-FACTORIAL HepG2 Assay for GAL4 (Internal Marker) (AID 2282976; active = hit-call score of the fitted dose curve at least 0.9, where 1 is the maximum); conditions: HepG2 Attagene TRANS GAL4 internal marker reporter
Summary of the method: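 RT-PCR/capillary electrophoresis readout of reporter mRNA. HepG2, transient MRTU transfection (GAL4-UAS reporters), 24 h compound exposure. Background-control endpoint, positive direction vs DMSO baseline.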

[19] = biological target: Estrogen-related receptor gamma (Homo sapiens) (UniProt P62508); assay: ATG_ERRg_TRANS: Attagene TRANS-FACTORIAL HepG2 Assay for human Estrogen-Related Receptor gamma (ERRg) (AID 2282977; active = hit-call score of the fitted dose curve at least 0.9, where 1 is the maximum;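 also: hits increase reporter signal over DMSO so potencies reflect activators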); conditions: HepG2 Attagene TRANS reporter, ERRg transactivation
Sequence of Estrogen-related receptor gamma (Homo sapiens) (P62508 whole entry, looked up, the tested form may be a part): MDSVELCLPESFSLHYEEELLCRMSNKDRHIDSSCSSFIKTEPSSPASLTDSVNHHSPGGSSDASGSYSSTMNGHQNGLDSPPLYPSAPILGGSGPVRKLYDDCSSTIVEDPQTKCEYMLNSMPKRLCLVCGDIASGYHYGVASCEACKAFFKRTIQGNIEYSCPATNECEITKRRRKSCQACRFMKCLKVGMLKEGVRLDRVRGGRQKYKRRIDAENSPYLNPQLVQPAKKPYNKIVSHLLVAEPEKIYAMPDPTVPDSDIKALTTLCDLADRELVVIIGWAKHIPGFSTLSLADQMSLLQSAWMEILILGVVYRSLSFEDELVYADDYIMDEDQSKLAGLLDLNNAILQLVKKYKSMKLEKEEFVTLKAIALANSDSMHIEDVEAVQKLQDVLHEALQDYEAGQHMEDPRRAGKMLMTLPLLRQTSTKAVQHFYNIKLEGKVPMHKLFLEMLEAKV
Summary of the method: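 Transfect HepG2 with multiple GAL4-UAS reporter transcription units; dose chemicals 24 h; isolate RNA, reverse-transcribe with oligo(dT), PCR-amplify, label with 6-FAM, digest with HpaI; size fragments by capillary electrophoresis. DMSO serves as negative control.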

[20] = biological target: Steroid hormone receptor ERR1 (Homo sapiens) (UniProt P11474); assay: ATG_ERRa_TRANS: Attagene TRANS-FACTORIAL HepG2 Assay for human Estrogen-Related Receptor alpha (ERRa) (AID 2282971; active = hit-call score of the fitted dose curve at least 0.9, where 1 is the maximum); conditions: HepG2 Attagene TRANS reporter, ERRa transactivation
Sequence of Steroid hormone receptor ERR1 (Homo sapiens) (P11474 whole entry, looked up, the tested form may be a part): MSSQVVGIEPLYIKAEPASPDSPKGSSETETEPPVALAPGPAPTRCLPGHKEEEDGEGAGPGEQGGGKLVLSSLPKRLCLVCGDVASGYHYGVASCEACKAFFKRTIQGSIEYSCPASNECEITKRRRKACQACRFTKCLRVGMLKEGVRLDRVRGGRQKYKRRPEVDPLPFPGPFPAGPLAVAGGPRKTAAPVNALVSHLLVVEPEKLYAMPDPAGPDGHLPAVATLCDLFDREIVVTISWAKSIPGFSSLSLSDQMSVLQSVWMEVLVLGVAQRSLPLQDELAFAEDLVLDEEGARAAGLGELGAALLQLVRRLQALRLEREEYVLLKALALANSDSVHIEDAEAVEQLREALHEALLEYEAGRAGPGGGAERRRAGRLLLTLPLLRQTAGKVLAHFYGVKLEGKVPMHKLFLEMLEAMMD
Summary of the method: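 Transfected HepG2, 24 h dosing, ERRa-Gal4 chimera driving GAL4-UAS reporter. Readout: reporter mRNA via RT-PCR plus capillary electrophoresis (fluorescence). Positive direction vs DMSO control.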

Measured: AC50

O=C(NS(=O)(=O)/C=C/c1cccs1)c1ccc(F)cc1Br
inactive: [1] | [3] | [4] | [5] | [6] | [7] | [8] | [9] | [11] | [12] | [13] | [14] | [15] | [16] | [17] | [18]
active: [2] 13.7 µM | [10] 11.4 µM

CC(N)=O
inactive: [1] | [2] | [4] | [5] | [6] | [7] | [8] | [9] | [10] | [11] | [12] | [16] | [18]
active: [2] 28.9 µM

O=[Si]=O
inactive: [1] | [2] | [3] | [4] | [5] | [6] | [7] | [8] | [9] | [10] | [11] | [12] | [13] | [15] | [16] | [17] | [18] | [19]

CC(=O)OCC(COC(C)=O)OC(C)=O
inactive: [1] | [2] | [3] | [4] | [5] | [6] | [7] | [8] | [9] | [10] | [11] | [12] | [13] | [16] | [19]

CCCCCCC(CCCCCCCCCCC(=O)OCC(COC(C)=O)OC(C)=O)OC(C)=O (centres undefined)
inactive: [1] | [4] | [5] | [6] | [7] | [8] | [9] | [11] | [12] | [13] | [16]
active: [2] 50 µM | [3] 39.6 µM | [10] 50 µM

CCCC(=O)O
inactive: [1] | [2] | [3] | [4] | [5] | [6] | [7] | [8] | [9] | [10] | [11] | [12] | [13] | [14] | [20] | [16] | [17] | [19]

CC1=C(C)S(=O)(=O)CCS1(=O)=O
active: [3] 89.5 µM
inactive: [1] | [2] | [4] | [5] | [6] | [7] | [8] | [9] | [10] | [11] | [12] | [13] | [14] | [15] | [16]

CCCCOC(=O)CCCCC(=O)OCCCC
inactive: [1] | [2] | [3] | [4] | [5] | [6] | [7] | [8] | [9] | [10] | [11] | [12] | [13] | [16] | [17] | [19]
